Screening data as filed in PubChem BioAssay.
WT yeast gro inh: growth inhibition of WT yeast, mitochondrial fusion screen. mitochondrial fusion phenotypic screen, WT strain. inhibition, % at 10 µM. 190,000 tested, 2.1% active; in the data active means inhibition above about 58%; tested in S. cerevisiae
ROMK primary: modulators of human ROMK potassium channel; P48048; AID 1918; Tet-inducible ROMK, thallium flux fluorescence; actives lie on both sides; 130,000 tested, 2% active; B-score at 10 µM;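 active means signal ratio slope over the read window, or its plate-corrected B-score, at least 3 SD from the plate mean, either direction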;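 further: B-score of the F/F0 ratio slope over 7 to 12 s after thallium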
Ins promoter up: MIN6 insulin promoter up-regulation | MIN6 insulin promoter-GFP reporter, high-content imaging; stronger effect = higher value | z-score at 5 µM | 190,000 tested, 0.3% active | AID 1625;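 active means z-score above 3 at 5 µM with at least 500 cells counted in the well; inconclusive means wells under 500 cells, flagged as cytotoxic or low count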
Cl transport mod: modulates chloride dependent transport by human KCC2; Q9H2X9; KCC2 cells, thallium flux FluoZin-2 fluorescence; B-score of Tl+ flux slope (higher = more flux/activation; lower = inhibition) at 10 µM; 190,000 tested, 2.2% active; AID 1456;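 active means thallium flux slope and its plate-corrected score both differing from the plate sample mean at a set confidence after two filtering rounds, in either direction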;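 further: slope of fluorescence scaled to starting intensity during 10 to 20 s after thallium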
Target sequence (Q9H2X9 whole entry, looked up): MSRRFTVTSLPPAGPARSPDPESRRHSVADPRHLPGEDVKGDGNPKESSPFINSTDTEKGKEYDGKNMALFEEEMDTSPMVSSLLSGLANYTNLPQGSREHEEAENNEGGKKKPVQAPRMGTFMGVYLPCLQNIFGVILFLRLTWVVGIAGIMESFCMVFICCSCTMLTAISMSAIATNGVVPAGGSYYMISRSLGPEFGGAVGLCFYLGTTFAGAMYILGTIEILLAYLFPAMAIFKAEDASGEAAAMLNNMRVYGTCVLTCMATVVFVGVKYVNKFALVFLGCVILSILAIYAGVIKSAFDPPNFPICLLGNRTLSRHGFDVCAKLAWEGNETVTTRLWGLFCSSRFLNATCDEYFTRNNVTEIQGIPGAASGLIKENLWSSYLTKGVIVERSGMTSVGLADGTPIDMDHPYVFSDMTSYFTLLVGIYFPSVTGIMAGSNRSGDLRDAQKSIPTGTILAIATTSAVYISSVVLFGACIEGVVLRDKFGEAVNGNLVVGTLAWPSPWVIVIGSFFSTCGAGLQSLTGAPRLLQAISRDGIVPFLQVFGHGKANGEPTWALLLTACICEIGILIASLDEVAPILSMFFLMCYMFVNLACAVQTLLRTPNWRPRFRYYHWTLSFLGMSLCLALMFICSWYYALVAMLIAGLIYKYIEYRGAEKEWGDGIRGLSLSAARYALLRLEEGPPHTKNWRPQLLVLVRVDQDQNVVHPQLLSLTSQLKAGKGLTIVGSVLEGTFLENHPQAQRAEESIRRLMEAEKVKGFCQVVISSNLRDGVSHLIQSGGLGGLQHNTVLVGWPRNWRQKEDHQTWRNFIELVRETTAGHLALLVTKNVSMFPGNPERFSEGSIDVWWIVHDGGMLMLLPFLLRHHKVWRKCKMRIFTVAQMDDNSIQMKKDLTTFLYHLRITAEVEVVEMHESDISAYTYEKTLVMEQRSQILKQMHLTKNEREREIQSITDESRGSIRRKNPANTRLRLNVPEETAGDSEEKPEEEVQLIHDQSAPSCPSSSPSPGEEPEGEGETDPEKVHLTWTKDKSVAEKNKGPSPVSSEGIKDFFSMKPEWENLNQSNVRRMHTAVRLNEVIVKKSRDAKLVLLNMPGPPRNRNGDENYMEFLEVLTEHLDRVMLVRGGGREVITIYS
Lmaj promast: Leishmania major promastigote growth inhibition; inhibition, % at 10 µM; Leishmania major promastigotes, resazurin fluorescence viability; 200,000 tested, 9% active; in the data active means inhibition above about 50%;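 further: promastigotes grown with compound for 44 hours at 28 °C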
Insulin prom inh: TRM-6 insulin promoter activity inhibition; inhibition, % at 2 µM; 130,000 tested, 0.9% active; AID 1273; TRM-6 cells (human fetal islet line), insulin promoter-eGFP reporter, imaging; reporter expression induced with tamoxifen;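 active means inhibition above the mean plus 3 SD, with well images judged a real hit on visual review, cut at about 60% in these data, passing the limit was not always enough; inconclusive means inhibition over the cutoff but images rejected on review; inactive means inhibition not above the cutoff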
KCC2 sec1: KCC2 (human) modulation, secondary assay; 3,700 tested, 15% active; HEK293-KCC2, thallium flux, FluoZin2 fluorescence; stronger effect = higher value; normalised thallium flux (F/F0 slope) at 10 µM; shares compounds with Cl transport mod;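 active means thallium flux slope above the same plate's solvent-only control mean plus 3 SD; inconclusive means the two replicate wells disagree; inactive means no significant difference from solvent-only control wells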
KCC2 bumet counter: bumetanide-insensitive thallium flux in KCC2 cells with ouabain, counter-screen | shares compounds with Cl transport mod | HEK293-KCC2 + bumetanide/ouabain, thallium flux FluoZin2; stronger effect = higher value | normalized thallium flux at 10 µM | 3,700 tested, 49% active;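 active means thallium entry rate above the same plate's blocked-transporter control wells by more than 3 SD; inconclusive means the two repeat wells disagree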;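 further: raw slope of fluorescence over initial fluorescence between 10 and 20 s after thallium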
KCC2 sec2: KCC2 (human) modulation, second secondary assay; 3,700 tested, 23% active; shares compounds with Cl transport mod; normalized thallium flux at 10 µM; HEK293-KCC2, thallium flux FluoZin2 fluorescence; actives lie on both sides; F/F0 rise rate, 10–20 s post-thallium;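 active means thallium flux slope more than 3 SD above or below the plate's solvent-only control mean, mostly below; inconclusive means the two repeat wells disagreed; inactive means no significant shift from solvent-only controls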;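 further: raw slope with 0.1% DMSO as baseline and bumetanide as block control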
HEK counter1: counter-screen for KCC2 modulators: effect in parental HEK293 cells. 3,700 tested, 46% active. shares compounds with Cl transport mod. AID 1716. thallium flux FluoZin2, ouabain; baseline-ratio fluorescence slope, 10–20 s after thallium. thallium flux rate (normalised fluorescence) at 10 µM;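 active means thallium flux rate significantly above the same plate's solvent-only control wells, beyond their mean plus 3 SD; inconclusive means the two replicate wells gave conflicting results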
KCC2 retest ouab: confirmation of human KCC2 modulators with ouabain | raw Tl+ flux slope (below DMSO = inhibition, above = activation) at 10 µM | shares compounds with Cl transport mod | HEK293-KCC2, thallium flux FluoZin2 fluorescence; bidirectional: low = inhibitor, high = activator | 3,700 tested, 48% active;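 active means thallium flux slope beyond 3 SD from same-plate DMSO control mean in most replicates, usually higher, sometimes lower; inconclusive means repeat tests gave conflicting results; inactive means no significant difference from controls in most replicates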;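 further: slope of initial-normalized fluorescence between seconds 10 and 20 after thallium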
HEK counter2: parental HEK flux effect, counter-screen 2; thallium flux slope at 10 µM; 3,700 tested, 33% active; HEK293 parental, thallium flux FluoZin-2 fluorescence slope; shares compounds with Cl transport mod;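 active means thallium flux slope above the same plate's solvent-control mean plus 3 SD in both duplicate wells; inconclusive means duplicate wells that disagreed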;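 further: run without ouabain in cells lacking the KCC2 cotransporter; slope of fluorescence scaled to its starting value between 10 and 20 s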
Numbers without * were called inactive; ? = inconclusive; · = not tested or not shown. Hits are enriched below; roughly 12% of the tested compounds scored in any of these assays.

SMILES	WT yeast gro inh	ROMK primary	Ins promoter up	Cl transport mod	Lmaj promast	Insulin prom inh	KCC2 sec1	KCC2 bumet counter	KCC2 sec2	HEK counter1	KCC2 retest ouab	HEK counter2
CC(=O)c1cccc(NC(=S)NC(=O)c2ccccc2Br)c1	-10.3	·	0.2	7.02*	-3.4	25.0	0.014*	0.0764*	0.0375	0.0173*	?	0.0134*
COC(=O)c1ccccc1NC(=O)C1COc2ccccc2O1 (stereo not given)	13.7	-2.06	0.74	-1.74	-2.3	21.4	·	·	·	·	·	·
O=C1/C(=C/c2cccs2)NC(=S)N1C1CC1	3.7	2.14	0.12	42.9*	-12.4	-16.7	0.0163*	0.0892*	0.0487*	0.0595*	0.0701*	0.0331*
CC1CCN(c2nc3c(cc2C#N)COC(C)(C)C3)CC1	-17.0	-0.466	-0.02	0.489	-6.0	·	·	·	·	·	·	·
O=C(CSc1nc2cc(Cl)ccc2s1)c1cc2ccccc2o1	40.5	-0.363	1	4.47*	-4.7	-13.3	0.0251*	0.0551*	0.0388	0.0307*	0.0476*	0.0173*
CCC(C(=O)Nc1ccsc1C(=O)OC)c1ccccc1 (stereo not given)	-7.2	0.36	-0.24	-3.2*	0.7	·	0.00898	0.00558	0.0346	?	?	0.0106
C/C=C/C(=O)N(CC)c1ccccc1C	5.7	·	-0.31	-0.00309	·	·	·	·	·	·	·	·
CN(c1ccc(OCC(=O)NCc2cccnc2)cc1)S(=O)(=O)c1ccc(Cl)cc1	1.5	-0.496	0.17	0.074	-7.7	·	·	·	·	·	·	·
Cc1ccc(Nc2nc3ccccc3c(=O)s2)cc1	17.8	0.741	-0.24	14.2*	-8.8	·	0.011*	0.0308*	0.0314	0.0132*	0.0338*	0.0112*
O=C(NCCCn1ccnc1)/C(=C/c1ccccc1)NC(=O)c1ccccc1	-2.1	0.476	·	0.154	-1.0	-64.1	·	·	·	·	·	·
O=C(/C=C/c1cccc([N+](=O)[O-])c1)Nc1cccc(NC(=O)c2cccs2)c1	-1.0	·	-0.09	-4.6*	12.1	4.6	0.00715	?	0.0246*	0.0072	0.0155*	0.0104
COC(=O)c1ccc2c(=O)n(Cc3ccco3)c(SCC(=O)Nc3ccc(C)c(Cl)c3)nc2c1	16.6	-0.0899	-0.64	0.00514	-2.2	26.3	·	·	·	·	·	·
COc1cccc(/C=N/Nc2snc(SC)c2C#N)c1O	13.8	-2.41	-2.99	31.5*	-12.0	0.0	0.0229*	0.0822*	0.0376	0.0392*	0.0554*	0.0143*
CC(=O)NC(CCS(C)(=O)=O)C(=O)Nc1cc(C)ccc1C (stereo not given)	3.0	·	-0.4	1.52	-7.5	·	·	·	·	·	·	·
CC1CCCN(c2ccc(C(=O)Nc3cccnc3)cc2[N+](=O)[O-])C1 (stereo not given)	39.1	0.33	-0.36	-0.966	23.5	·	·	·	·	·	·	·
CS(=O)(=O)C1=NSC2=NC(=O)/C(=C\c3cccn3-c3ccccc3Cl)C(=N)N21	7.6	-0.613	0.86	-5.14*	-7.7	33.3	0.00678	0.00476	0.0228*	0.00529*	0.0136*	?
CC(C)(C)C(=O)NNC(=O)COc1ccc2ccccc2c1Br	18.3	-1.66	-0.94	7.8*	-1.8	21.4	0.00711	0.0203*	0.0287	0.0106*	0.0274*	?
O=C(C1CCN(S(=O)(=O)c2cccc3nsnc23)CC1)N1CCc2ccccc2C1	10.1	·	-0.26	-6.02*	6.4	50.0	0.0103	0.00675	0.0232*	0.00796	0.0152*	0.0114
